Screening results as filed in PubChem.
sEH act: soluble epoxide hydrolase activators, primary screen, biochemical, human sEH; Bifunctional epoxide hydrolase 2 (Homo sapiens), P34913; AID 717, 2007; activation, % at 2 µM; purified human sEH enzymatic activity, activator screen; 91,000 compounds, 0.04% hits; in the data active = activation above about 37%
CYP2C9 inh: blockers of cytochrome P450 2C9 activity – biochemical, luminescence, ADME assay, primary screen | P11712 | CYP2C9 Supersomes, luciferin-H conversion | inhibition, % at 5 µM | 96,000 compounds, 20% hits | AID 777, 2007;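 active = blocking of liver enzyme CYP2C9 beyond about 50% at 5 µM, limit read from the data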
Target sequence (P11712 whole entry, looked up): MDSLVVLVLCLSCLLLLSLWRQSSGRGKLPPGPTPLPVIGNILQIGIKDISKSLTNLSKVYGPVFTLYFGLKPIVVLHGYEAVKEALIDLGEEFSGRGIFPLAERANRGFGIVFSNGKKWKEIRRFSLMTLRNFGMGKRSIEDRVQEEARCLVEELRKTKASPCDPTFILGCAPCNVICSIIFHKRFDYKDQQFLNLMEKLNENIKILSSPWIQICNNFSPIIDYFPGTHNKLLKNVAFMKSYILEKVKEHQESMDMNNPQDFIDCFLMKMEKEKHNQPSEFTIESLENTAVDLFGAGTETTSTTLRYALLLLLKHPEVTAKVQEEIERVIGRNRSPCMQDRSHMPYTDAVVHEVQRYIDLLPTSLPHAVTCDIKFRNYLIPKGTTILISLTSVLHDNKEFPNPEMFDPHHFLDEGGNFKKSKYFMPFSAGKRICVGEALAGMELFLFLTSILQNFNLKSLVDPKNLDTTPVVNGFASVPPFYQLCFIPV
CYP2C19 act: human CYP2C19 activators, primary screen, biochemical, luminescence; Cytochrome P450 2C19 (Homo sapiens), P33261; recombinant CYP2C19, luciferin-H EGE luminescence; stronger effect = higher value; 0 = fully inhibited enzyme, 1 = untreated enzyme; activation factor at 5 µM; 96,000 tested, under 10 active;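 active = activation factor of at least 2 at 5 µM in the primary screen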
CYP2C19 inh: blockers of cytochrome P450 2C19 activity – biochemical, luminescence, ADME assay, primary screen; P33261; CYP2C19 Supersomes, luciferin-H EGE luminescence, 30 min; inhibition, % at 5 µM; 96,000 compounds, 21% hits;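 active = CYP2C19 inhibition above a set limit at 5 µM in the primary screen, cut at about 50% in these data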
sEH inh: soluble epoxide hydrolase inhibitors, primary screen, biochemical, human sEH. recombinant human sEH enzymatic activity assay. inhibition, % at 2 µM. 91,000 compounds, 0.34% hits. AID 707, 2007; in the data active = inhibition above about 80%
CYP2C9 act: human CYP2C9 activators, primary screen, biochemical, luminescence. Cytochrome P450 2C9 (Homo sapiens), P11712. recombinant CYP2C9, luciferin-H conversion; stronger effect = higher value; factor 1 = untreated enzyme, 0 = blocked. activation factor at 5 µM. 96,000 compounds, 1.4% hits. AID 1024, 2008;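 active = activation factor of 2 or more for CYP2C9 at a 5 µM dose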
Each line names hits and unclear results; the compound was inactive in the other large screens. Shown are actives, neighbours in structure and some others; about 27% of the full set was active somewhere.

Cc1cccc(-n2c(SCC(=O)NCc3ccco3)nc3ccccc3c2=O)c1	none (no result: sEH act, sEH inh)
CCOc1cc(-c2cc(-c3ccc(C)cc3)nc(N)c2C#N)ccc1O	CYP2C9 inh 84
O=C(CN1CCCCC1)Nc1ccc(S(=O)(=O)N2CCOCC2)cc1	none
Cc1ccc(C)c(/C(O)=C2\C(=O)C(=O)N(CCCN3CCOCC3)C2c2cccnc2)c1 (centres undefined)	none
CCCCCn1c2nc3ccccc3nc2c2c(=O)n(CC3CCCO3)c(C)nc21 (centres undefined)	CYP2C9 inh 74 (no result: sEH act, sEH inh)
COc1ccc(OCC(O)CNC(=O)c2ccc(Br)cc2)cc1 (centres undefined)	CYP2C19 inh 52
Cc1c(-c2ccccc2)nc2ccccc2c1C(=O)Oc1ccc([N+](=O)[O-])cc1	none
CCCCNC(=O)c1ccc(CNc2c(N3CCC(C(=O)OCC)CC3)c(=O)c2=O)cc1	none (no result: CYP2C9 inh, CYP2C19 act, CYP2C19 inh, CYP2C9 act)
Cn1c(=O)oc2cc(S(=O)(=O)NCc3ccccn3)ccc21	none
N#CC1=C2SCN(c3ccccc3)CN2C(=O)CC1c1cccs1 (centres undefined)	CYP2C9 inh 83.2, CYP2C19 inh 50.0
COc1ccc(NC(=O)CC2C(=O)N(c3ccc(Cl)cc3)C(=S)N2CCc2ccncc2)cc1 (centres undefined)	CYP2C9 inh 97, CYP2C19 inh 88
Cc1[nH]c2ccccc2c1SCCNC(=O)c1ccc(Br)o1	none (no result: CYP2C9 inh, CYP2C19 act, CYP2C19 inh, CYP2C9 act)
CCCOc1ccc(C2c3c(oc4ccccc4c3=O)C(=O)N2CCCN2CCOCC2)cc1 (centres undefined)	CYP2C9 inh 78, CYP2C19 inh 54 (no result: sEH act, sEH inh)
CCc1c(C)[nH]c2c(C)cccc2c1=O	none
COc1ccc(-c2nnc3sc(-c4ccccn4)nn23)cc1	CYP2C9 inh 56.9 (no result: sEH act, sEH inh)
O=C(N/N=C/c1ccccc1)c1sccc1OCc1ccc(F)cc1	CYP2C9 inh 70.0
O=C(COC(=O)c1ccc2c(c1)OCO2)NCc1ccc(Cl)cc1	CYP2C9 act 2
CCCCNC(=S)NNC(=O)CCn1nc(C)c(Br)c1C	none
CCOc1ccccc1NC(=O)Cc1coc2cc(C)ccc12	CYP2C9 inh 90, CYP2C19 inh 95
Cc1c([C@H]2[C@@H](CC#N)C2(C)C)c2ccccc2n1C	none
Cc1ccc(SCCNC(=S)Nc2cc(C)cc(C)c2)cc1	CYP2C19 inh 51
O=S(=O)(c1cccc2ccccc12)N1CCSC1	CYP2C9 act 5.2 (no result: sEH act, sEH inh)
COc1ccc(O)c(-c2cc(-c3cccc(Br)c3)n[nH]2)c1	CYP2C9 inh 61.4
Cc1cc2ncn(C(=O)N3CCCCC3)c2cc1C	CYP2C19 inh 81.6
CCn1c(COc2ccccc2)nnc1SCC(=O)Nc1cc(OC)ccc1OC	none
CCOC(=O)C1=C(C)NC(=O)NC1c1ccc(Cl)cc1Cl (centres undefined)	CYP2C19 inh 67.7
COc1cc(NC(=O)Cc2cccs2)ccc1-n1cnnn1	CYP2C19 inh 53
COC(=O)C1=C(C)N(c2ccc(F)cc2)C(=O)C1	CYP2C19 inh 60
CCc1ccc2oc(-c3cc(N)cc(C)c3O)nc2c1	CYP2C9 inh 94, CYP2C19 inh 95
Clc1cc(NCc2cccs2)ccc1N1CCOCC1	CYP2C9 inh 81, CYP2C19 inh 94
O=C(CSc1nnc(-c2ccccn2)n1Cc1ccccc1)N1CCCC1	none
CS(=O)(=O)NCCCNc1ccc(Cl)cc1[N+](=O)[O-]	CYP2C19 inh 66
CCOc1ccc(C2=Nn3c(nnc3-c3ccc(OC)cc3)SC2)cc1	none
O=C(Cn1ncc2c1-c1ccccc1OC2)N1CCN(Cc2ccc3c(c2)OCO3)CC1	CYP2C9 inh 68
Cc1nc2nc(-c3ccc(Cl)cc3)cn2nc1C	CYP2C19 inh 56
O=C(NC(=S)NNC(=O)c1cccs1)c1ccc(Br)o1	none
O=C(NNS(=O)(=O)c1ccccc1[N+](=O)[O-])c1ccc(O)cc1	CYP2C9 inh 68
CC(C)n1c(SCC(=O)Nc2nc3c(s2)CCCC3)nc2c1c(=O)n(C)c(=O)n2C	none (no result: CYP2C9 inh, CYP2C19 act, CYP2C19 inh, CYP2C9 act)
CN(C)C(=O)C1OC(C)(C)OC1C(=O)N(C)C (centres undefined)	none
C=CCn1c(Cc2cccs2)nnc1SCC(=O)Nc1ccc(C(=O)OCC)cc1	none
CCOC(=O)c1ccc(NC(=O)CCC(=O)OC)cc1	none
NC(=O)c1c(NC(=O)CSc2nnc(-c3ccco3)n2-c2ccccc2)sc2c1CCC2	CYP2C9 inh 94, CYP2C19 inh 69 (no result: sEH act, sEH inh)
COc1ccc(C(=O)N2CCN(S(=O)(=O)c3ccccc3)CC2)c(OC)c1	none
Cc1noc(C)c1CSc1nnc2scc(-c3ccc(Cl)cc3)n12	none
O=C1NCC(CN(c2ccccc2)c2ccccc2)O1 (centres undefined)	none
O=C(O)CCCNS(=O)(=O)c1ccc(Br)s1	none (no result: sEH act, sEH inh)
CCCCOC(=O)Cn1c2ccc(OC)cc2c2nc3ccccc3nc21	none
O=C(NCCc1ccc(Cl)cc1)c1cnc2n(c1=O)CCS2	CYP2C19 inh 55 (no result: sEH act, sEH inh)
O=S(=O)(NCC1CCCO1)c1ccc(S(=O)(=O)N(Cc2ccccc2F)C2CCCCC2)cc1 (centres undefined)	none (no result: CYP2C9 inh, CYP2C19 act, CYP2C19 inh, CYP2C9 act)
CS(=O)(=O)N1CCCC(C(=O)NCCCN2CCN(Cc3ccccc3)CC2)C1 (centres undefined)	CYP2C9 inh 59
CC(=O)NCCc1ccc(S(=O)(=O)N2CCCC2)cc1	none (no result: sEH act, sEH inh)
O=C(COCc1nc2ccccc2c(=O)[nH]1)NCC1CCCCC1	none (no result: CYP2C9 inh, CYP2C19 act, CYP2C19 inh, CYP2C9 act)
CCN1C(=O)CC(c2ccco2)Sc2ccccc21 (centres undefined)	CYP2C19 inh 53 (no result: sEH act, sEH inh)
C/C(=C\c1ccccc1)C(=O)Nc1cc(C)on1	none
O=C(Nc1nnc(SCc2ccc(Cl)cc2)s1)C1CCCO1 (centres undefined)	CYP2C9 inh 73.4
COC(=O)c1c(C)oc2c1cc(NS(=O)(=O)c1cccs1)c1ccccc12	CYP2C9 inh 95, CYP2C19 inh 92
O=C(c1cnn2cccnc12)N1CCN(Cc2ccc3c(c2)OCO3)CC1	none
O=C(O/N=C1\CCCc2ccccc21)c1ccc(F)cc1	none
Cc1sc(NC(=O)CN2CCOCC2)nc1-c1ccc2c(c1)CCN2S(=O)(=O)c1ccccc1	none
CCC(C)Sc1nc(O)c(Cc2ccccc2)c(=O)[nH]1 (centres undefined)	none
O=C(c1cccnc1Nc1ccc2c(c1)CCC2)N1CCOCC1	CYP2C19 inh 70 (no result: sEH act, sEH inh)
Cc1ccccc1N1CCN(C(=O)CCN2C(=O)c3ccccc3C2=O)CC1	none
CCC(C)NC(=O)CSc1nc2ccccc2c(=O)n1CCCC(=O)NCC1CCCO1 (centres undefined)	none
O=C(NCc1cccs1)c1ccc2c(c1)OCCO2	none
O=S1(=O)N=C(Nc2ccc(O)c(CN3CCCCC3)c2)c2ccccc21	none (no result: sEH act, sEH inh)
CCOc1cc(NC(=O)c2ccccn2)c(OCC)cc1NC(=O)CC(C)C	none
